# Assay outcomes: PubChem, National Center for Advancing Translational Sciences (NCATS)
# FEN1 inh-1: inhibitors of human flap endonuclease 1 | AID 588795 | P39748 | 390,000 compounds, 0.35% hits | Recombinant FEN1 flap cleavage, fluorescence, 15 min | Potency, µM (top dose mostly 114 µM), for the others: at the top dose activity change, negative = inhibition, most hits filed as inhibitors; also: % is scaled to controls: 0 for no effect and ±100 for the full control effect; nearly all actives have a fitted effect of over 65% in size
#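 Compounds are tested as a concentration series against 10 nM FEN1; after a 15 min room-temperature preincubation, 50 nM substrate starts cleavage, with plate reads at 0 and 15 min. Normalized responses are fitted by a Hill equation.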
# Pol kappa inh-1: inhibitors of human DNA polymerase kappa. Potency, µM (doses to about 107 µM), for the others: at the highest dose activity, negative = inhibition, usual class: inhibitors. 400,000 compounds, 0.53% hits. AID 588579. purified Pol kappa, fluorescent DNA synthesis assay, 10 min; also: % is scaled to controls: 0 for no effect and ±100 for the full control effect
#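 10 nM Pol kappa preincubated 15 min at room temperature with compounds, then reaction started with substrate at 50 nM final. Fluorescence read kinetically at 0 and 10 min; buffer-only wells served as negative control.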
# POLB inh: blocks human DNA polymerase beta activity; Pol beta primer extension/strand displacement, fluorescence kinetic; Potency, µM (top dose mostly 114 µM), without a hit: at the top dose activity change, negative = inhibition, actives largely listed as inhibitors; 340,000 compounds, 1.3% hits; AID 485314; also: % is scaled to controls: 0 for no effect and ±100 for the full control effect
#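 Enzyme-only controls used 10 nM Pol beta; buffer lacking enzyme served as negative control. Compound preincubated 15 min, then 50 nM substrate added; 0 and 10 min reads at room temperature.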
# Pol eta inh-1: blocks human DNA polymerase eta activity | Q9Y253 | recombinant Pol eta, fluorescent DNA replication assay | Potency, µM (top dose mostly 114 µM), inactives show at the top dose activity change, negative = inhibition, actives largely listed as inhibitors | 390,000 compounds, 1.2% hits; also: % is scaled to controls: 0 for no effect and ±100 for the full control effect
# Target sequence (Q9Y253 whole entry, looked up): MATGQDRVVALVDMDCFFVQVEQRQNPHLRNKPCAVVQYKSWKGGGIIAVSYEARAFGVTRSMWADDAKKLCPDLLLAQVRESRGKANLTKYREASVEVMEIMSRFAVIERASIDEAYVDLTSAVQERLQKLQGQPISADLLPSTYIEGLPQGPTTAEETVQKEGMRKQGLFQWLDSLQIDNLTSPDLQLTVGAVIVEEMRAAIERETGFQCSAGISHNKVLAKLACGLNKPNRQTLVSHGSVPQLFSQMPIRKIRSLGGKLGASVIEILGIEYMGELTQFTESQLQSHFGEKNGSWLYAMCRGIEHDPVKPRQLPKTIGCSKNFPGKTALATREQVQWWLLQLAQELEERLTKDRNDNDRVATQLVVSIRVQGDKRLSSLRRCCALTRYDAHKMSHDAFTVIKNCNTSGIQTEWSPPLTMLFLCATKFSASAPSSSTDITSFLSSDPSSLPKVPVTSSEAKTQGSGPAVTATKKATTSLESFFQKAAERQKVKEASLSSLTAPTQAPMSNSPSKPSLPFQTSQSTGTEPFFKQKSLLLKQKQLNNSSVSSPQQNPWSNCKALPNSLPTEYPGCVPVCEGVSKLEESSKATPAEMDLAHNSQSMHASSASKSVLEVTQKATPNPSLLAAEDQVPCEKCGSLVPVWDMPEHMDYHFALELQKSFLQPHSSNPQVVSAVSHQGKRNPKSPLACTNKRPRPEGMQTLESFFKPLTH
#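 Pol eta at 10 nM preincubated with compounds 15 min at room temperature; reaction started with fluorescent substrate (50 nM final) and read kinetically at 0 and 10 min.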
# WRN helicase inh: inhibitors of human WRN helicase; AID 651768; WRN helicase unwinding, fluorescent forked duplex, kinetic; Q14191; 360,000 compounds, 0.46% hits; Potency, µM (series often up to 114 µM), for inactives: top-dose activity change, negative = inhibition, usual class: inhibitors; also: % is scaled to controls: 0 for no effect and ±100 for the full control effect; nearly all actives have a fitted effect of over 55% in size
#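 Kinetic red-fluorescence monitoring (525/598 nm) tracks WRN helicase activity after 100 nM fluorophore-quencher forked duplex and 2 mM ATP are added to 20 nM enzyme pretreated 15 min at room temperature with compound.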
# Pol iota inh: DNA polymerase iota (human) inhibition; Potency, µM (top dose mostly 115 µM), without a hit: top-dose activity, negative = inhibition, hits mostly inhibitors; 390,000 compounds, 1% hits; AID 588590; Q9UNA4; Pol iota fluorescent replication assay, 10 min
#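 Fluorescent replication assay read twice, at 0 min and 10 min after adding 50 nM (final) substrate. Enzyme (10 nM) and compounds were first incubated 15 min at room temperature; enzyme-free buffer wells were negative controls.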
# TbPGK inh: blocks T. brucei phosphoglycerate kinase | shares compounds with Pol kappa inh-1 | TbPGK coupled GAPDH assay, Kinase-Glo luminescence | Potency, µM (highest dose often 57.5 µM), inactives show top-dose activity change, negative = inhibition, actives largely listed as inhibitors | 500 compounds, 79% hits; also: % is scaled to controls: 0 for no effect and ±100 for the full control effect; nearly all actives have a fitted effect of over 65% in size
# Pol iota confirm: Human Pol iota inhibitor confirmatory assay; Potency, µM, most hits filed as inhibitors; 1,500 compounds, 77% hits; AID 720496; shares compounds with Pol kappa inh-1; Pol iota primer extension, TAMRA/BHQ fluorescence
# Pol kappa inh-2: confirmation of human DNA polymerase kappa inhibitors. Potency, µM, usual class: inhibitors. shares compounds with Pol eta inh-1. purified Pol-kappa, fluorescent strand-displacement substrate. 920 compounds, 76% hits
# Pol eta inh-2: confirmation of human DNA polymerase eta inhibitors | shares compounds with Pol eta inh-1 | Pol eta primer extension, TAMRA/BHQ fluorescence, 10 min | Potency, µM, usual class: inhibitors | 2,600 compounds, 64% hits
# FEN1 inh-2: confirmation of human FEN1 inhibitors | 880 compounds, 79% hits | FEN1 flap cleavage, TAMRA/BHQ2 fluorogenic DNA substrate | shares compounds with FEN1 inh-1 | AID 720498 | Potency, µM, actives largely listed as inhibitors; also: nearly all actives have a fitted effect of over 60% in size
# An asterisk follows results filed as active; ? = inconclusive; . = no result shown; [ ] = dose if it differs, or a comment. Shown are actives, neighbours in structure and some others; about 2.4% of the full set was active somewhere. Calls follow the shape of the dose curve; as a rule, active = well fitted curve in the direction sought with a large enough effect; inconclusive = small, poorly fitted or top-dose-only effect, or another doubt; inactive = no such curve, though single readings can be large; an effect the other way counts as inactive or inconclusive. Potency is read from the fitted curve at half-maximal effect.
SMILES,FEN1 inh-1,Pol kappa inh-1,POLB inh,Pol eta inh-1,WRN helicase inh,Pol iota inh,Pol iota confirm,Pol eta inh-2,FEN1 inh-2,others
C[n+]1c(-c2ccccc2)c2cc(N)ccc2c2ccc(N)cc21,11µM*,25µM*,25µM*,?,2.7µM*,8.9µM*,17*,67*,9.5*,Pol kappa inh-2=2.4*
CCc1ccc(N2C(=O)NC(=O)/C(=C/c3cccn3CCOc3ccc(C(C)CC)cc3)C2=O)cc1 (stereo not given),-10%,-23%,17%,-8%,-5%[57.1 µM],?,.,.,.,
O=C1NC(=O)N(Cc2ccccc2)C(=O)/C1=C\c1ccco1,45µM*,28µM*,25µM*,20µM*,32µM*,?,?,34*,76*,
COC1=C[C@H]2[C@H]3Cc4ccc(OC)c(O)c4[C@@]2(CCN3C)CC1=O,.,-9%[19.4 µM],.,.,.,.,.,.,.,
CC1CC[C@@]2(OC1)O[C@@H]1[C@@H](O)[C@H]3C4CC[C@H]5C[C@@H](O[C@@H]6O[C@H](CO)[C@H](O[C@@H]7O[C@H](CO)[C@@H](O)[C@H](O[C@@H]8OC[C@@H](O)[C@H](O)[C@H]8O)[C@H]7O[C@@H]7O[C@H](CO)[C@@H](O)[C@H](O[C@@H]8O[C@H](CO)[C@@H](O)[C@H](O)[C@H]8O)[C@H]7O)[C@H](O)[C@H]6O)[C@H](O)C[C@]5(C)C4CC[C@]3(C)[C@H]1[C@@H]2C (stereo not given in full),.,-7%[19.4 µM],.,.,.,.,.,.,.,
CC(C)CS(=O)(=O)C1=NN2C(=N)/C(=C\c3ccc(OC(=O)c4ccco4)cc3)C(=O)N=C2S1,-9%,?,45µM*,20µM*,?,14µM*,75*,24*,?,
CCOc1cccc(N2C(=O)/C(=C/c3ccco3)C(=O)NC2=S)c1,22µM*,22µM*,7.9µM*,3.2µM*,35µM*,?,9.5*,15*,43*,TbPGK inh=9.2µM*
CC(C)C[C@H]1C(=O)N2CCC[C@@H]2[C@@]2(O)O[C@](NC(=O)[C@@H]3C=C4c5cccc6[nH]cc(c56)C[C@@H]4N(C)C3)(C(C)C)C(=O)N12,.,-18%[12 µM],.,.,.,.,.,.,.,
O=C1C=C(N2CC2)c2ccccc2C1=O,.,.,.,8.9µM*,45µM*,.,47*,30*,.,
CN1C(=O)NC(=O)[C@]2(Cc3ccccc3N3CCN(c4ccccc4)CC32)C1=O (stereo not given in full),-8%,-11%,4%,-6%,-31%,?,.,.,.,
Cc1ccc(N2C(=O)NC(=O)/C(=C/c3ccoc3)C2=O)cc1,35µM*,22µM*,?,3.2µM*,32µM*,7.9µM*,12*,17*,60*,TbPGK inh=0.92µM*
Cc1nn(C)c(C)c1-c1cccc2c1CCC(N(C)C)C2 (stereo not given),.,-10%[60.1 µM],.,.,.,.,.,.,.,
CC(=O)N1CCN(c2ccc(OCC3CO[C@@](Cn4ccnc4)(c4ccc(Cl)cc4Cl)O3)cc2)CC1 (stereo not given in full),.,-4%[60.1 µM],.,.,.,.,.,.,.,
CCOC(=O)COc1ccc(/C=C2\C(=O)NC(=S)N(c3ccc(OC)cc3)C2=O)cc1OC,-19%,7%,-21%,-9%,-4%,-12%,.,.,.,
CC(C)(C)OC(=O)N1CC[C@H]1COc1cnc[c]([Sn]([CH3])([CH3])[CH3])c1,.,-7%[12 µM],.,.,.,.,.,.,.,
Cn1cccc1/C=C1/C(=O)NC(=S)N(Cc2ccc(F)cc2)C1=O,-23%,?,?,13µM*,56µM*,20µM*,21*,11*,?,
O=C(O)Cn1cc(/C=C2\C(=O)NC(=O)N(Cc3ccco3)C2=O)c2ccccc21,79µM*,20µM*,10µM*,1.6µM*,40µM*,4.5µM*,3.4*,4.8*,67*,TbPGK inh=8.2µM*
Cc1cc(OC(=O)N(C)C)nn1C(=O)N(C)C,.,-11%[12 µM],.,.,.,.,.,.,.,
